The results in this text go back to PubChem BioAssay AID588742 (Southern Research Specialized Biocontainment Screening …, 2011).

The viability is a read-out of living cells in per cent, often relative to untreated cells.

Among all 1,800 compounds or so, about 410 (23%) were called active. Not all results are given here. Entries with a potency or affinity are not part of this list. Values without a mark were called inactive. The rule behind the calls is not given here.

This assay can be described thus: Vero cell cytotoxicity, cytotoxicity control for flavivirus capping enzyme inhibitors (AID 588742). As to conditions: Vero cells viability, cytotoxicity counter-screen; series mostly up to 40 µM; viability: at the top concentration. For orientation: The purpose of a counterscreen is to sort out artefacts and off-target activity.
In the case of `O=C1C2C3CCCC3=C3CCCC3C2C(=O)N1c1cccc(Cl)c1` (centres undefined), the “viability” value is 101%. Turning to `O=C(O)c1cccc(Nc2nc3ccccc3nc2NS(=O)(=O)c2cccs2)c1`, the “viability” value is 96.3%. As to `Cc1ccc(N2NC(=O)/C(=C/c3ccc(-c4ccc(Cl)c(C(=O)O)c4)o3)C2=O)cc1C`, the “viability” value was 95%. The figure for `COc1cccc(/C=C2\C(=O)C(=O)c3ccccc32)c1` is 97.9%; for `O=C1C(Cl)=C(Oc2ccccc2)C(=O)c2ccccc21` it is 85.8%; for `CC(=O)OCC1=C(C(=O)O)N2C(=O)C(NC(=O)c3ccc(COc4cccc(Cl)c4Cl)o3)C2SC1` (centres undefined) it is 111%. For the compound `O=C(NCCCN1CCOCC1)c1ccc(NS(=O)(=O)c2ccccc2)cc1`, the “viability” value is 104%. As to `O=C(c1c(F)cccc1F)N1CCCC1`, the “viability” value is 101%. Take `Oc1ccc(/C=N/Nc2ccc(Cl)nn2)c(O)c1O`: the “viability” value was 96%. On to `C#CCOc1ccc(/C=C2/C(=O)N(c3ccc(S(N)(=O)=O)cc3)N=C2C)cc1OC`, for which the “viability” value is 97.6%. In the case of `O=C(CCN1C(=O)/C(=C\c2ccccc2F)SC1=S)Nc1ccc(C(=O)O)c(O)c1`, the “viability” value is 109%.

For the compound `COC(=O)c1sc(N2C(=O)C(O)=C(C(=O)c3ccc(C)o3)C2c2ccc([N+](=O)[O-])cc2)nc1C` (centres undefined), the “viability” value is 97%. Consider `CC[n+]1c(/C=C2\C=C(C)CC(C)(C)C2)sc2ccccc21`, for which the “viability” value is 86.9%. The figure for `CC1=NN(c2ccccc2)C(=O)/C1=C\c1ccc(Oc2ccc([N+](=O)[O-])cc2[N+](=O)[O-])cc1` is 94.5%.

On to `O=C(O)c1cccc(N2C(=O)c3cc([N+](=O)[O-])cc4cc([N+](=O)[O-])cc(c34)C2=O)c1`, for which the “viability” value was 97.3%. The same measure for `O=C(c1cccc(S(=O)(=O)N2CCOCC2)c1)N(Cc1ccc(F)cc1)Cc1ccco1`: 88.5%; for `Cc1ccc(C2/C(=C(/O)c3ccc(Br)cc3)C(=O)C(=O)N2Cc2ccco2)o1` (centres undefined): 103%. The figure for `CCc1ccc([C@@H]2CC=C(C(=O)O)[C@H](c3ccc(C)cc3)N2S(=O)(=O)c2ccc(C)cc2)cc1` is 82.7%; for `O=C(O)/C=C/C(=O)c1c(-c2ccccc2)[nH]c2ccccc12` it is 94%; for `CCc1ccc(NC(=O)C2=CC=CN3CCS(=O)(=O)N=C23)cc1` it is 101%. Consider `Cc1noc(NS(=O)(=O)c2ccc(NC(=O)c3ccccc3NS(=O)(=O)c3ccc(F)c(F)c3)cc2)c1C`, for which the “viability” value was 100%.

With `O=C1C(Cl)=C(N2CCOCC2)C(=O)N1c1ccc(Br)cc1`, the “viability” value is 101%. The same measure for `Cc1ccc(C)c(OCC(=O)NCC2COc3ccccc3O2)c1` (centres undefined): 89.8%; for `COc1nc(OC)nc(N2CCC(C(=O)NC3CC3)CC2)n1`: 95.8%; for `O=C(O)CN1C(=O)/C(=C\c2cc(Br)ccc2OCc2ccc(Cl)cc2)SC1=S`: 92.4%. Regarding `O=C(O)CCN1C(=O)/C(=C\c2cccc(Oc3ccccc3)c2)SC1=S`, the “viability” value is 107%.

For `COc1cc(/C=C2/S/C(=N/S(=O)(=O)c3ccccc3)NC2=O)c([N+](=O)[O-])cc1OC`, the “viability” value was 101%. The same measure for `O=C1OC(c2ccccc2)(c2cc(Br)c(O)c(Br)c2)c2ccccc21` (centres undefined): 111%.

As for `O=C(O)C(Cc1ccccc1)N1C(=O)c2c(Cl)c(Cl)c(Cl)c(Cl)c2C1=O` (centres undefined), the “viability” value is 122%.
